Data as given in PubChem BioAssay (NCATS).
Records with an inconclusive call do not appear. The source made the active and inactive calls. Unless noted, how the calls were made is not given here.

How the values were obtained:
[1] = qHTS profiling of the MIPE4 collection as inhibitors of Plasmodium falciparum (3D7) proliferation (AID 743344);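 further: scaled between DMSO vehicle wells and 0.29 µM artemisinin as full inhibition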; conditions: P. falciparum 3D7 in erythrocytes, SYBR Green DNA fluorescence, 72 h; at 28.5 µM unless noted
Method in brief: (§1)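 Erythrocytes infected with P. falciparum (0.3% parasitemia, 2.5% hematocrit) incubated with compounds 72 h at 37 C, 5% CO2. Lysis with saponin/Triton buffer containing SYBR Green I, overnight at room temperature in the dark; DNA fluorescence (485/535 nm) normalised to 0.29 uM artemisinin and DMSO.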

[2] = qHTS profiling of the MIPE4 collection as inhibitors of Plasmodium falciparum (DD2) proliferation (AID 743345); conditions: P. falciparum Dd2 in erythrocytes, SYBR Green DNA, 72 h; at 28.5 µM unless noted
Method in brief: as §1

[3] = qHTS profiling of the MIPE4 collection as inhibitors of Plasmodium falciparum (DD2) proliferation (Rep 2) (AID 743346); conditions: P. falciparum Dd2 in erythrocytes, SYBR Green DNA, 72 h; at 28.5 µM unless noted
Method in brief: as §1

[4] = qHTS profiling of the MIPE4 collection as inhibitors of Plasmodium falciparum (HB3) proliferation (AID 743347);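 further: plate controls were DMSO vehicle wells for no effect and artemisinin wells for full effect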; conditions: P. falciparum HB3 in erythrocytes, SYBR Green DNA, 72 h; at 28.5 µM unless noted
Method in brief: as §1

[5] = High-throughput drug toxicity screening in the BPDCN cell line Gen2.2 (AID 1224824); conditions: Gen2.2 BPDCN cells; at 45.8 µM (top of the series) unless noted;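 further: cells exposed to compounds for 48 h before reading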
Method in brief: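 CellTiter-Glo luminescence after 48 h compound exposure of Gen2.2 cells; percent activity set with DMSO as 100% and bortezomib (9.2 uM final) as 0%. Cells seeded at 500 per well, RPMI + 10% FBS, 37 °C.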

[6] = High-throughput drug toxicity screening in the BPDCN cell line Cal-1 (AID 1224825); conditions: Cal-1 BPDCN cell viability, qHTS; at 45.8 µM (top of the series) unless noted
Method in brief: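 500 Cal-1 cells/well, RPMI + glutamine + 10% FBS (phenol red-free); cpd added by pin tool; 48 h, 37C, 5% CO2; CTG 15 min RT, lumi read. Normalised: DMSO 100%, bortezomib 9.2 uM 0%.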

[7] = qHTS assay for measurement of the activity of small molecule inhibitors on Zika virus induced Caspase-3 activity in human astrocytoma cells (AID 1224859; active means well fitted curve in the direction sought with a large enough effect; an effect the other way counts as inactive or inconclusive;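 further: plate controls were ZIKV-infected untreated cells for no effect and uninfected cells for full effect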)
Method in brief: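 Human SNB-19 astrocytoma cells in RPMI 1640 with 10% FBS receive compound one hour ahead of Zika virus at 2 FFU/cell. After 6 h infection, caspase-3/7 activity is detected by Caspase-Glo luminescence.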

[8] = qHTS Screen of the MIPE 4.0 Collection Against Ewings Sarcoma (RDES) (AID 1259252; active means well fitted curve in the direction sought with a large enough effect; an effect the other way counts as inactive or inconclusive; further: nearly all actives have a fitted effect of over 35% in size; further: potency means the concentration at half of the fitted maximal effect)
Method in brief: (§2)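 Cells plated in serum-containing RPMI (5% FBS) and treated with compound dilutions for 48 h. Readout luminescent viability; normalization relied on vehicle (no inhibition) and media-only columns (full inhibition).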

[9] = qHTS Screen of the MIPE 4.0 Collection Against Ewings Sarcoma (TC71) (AID 1259253; active means well fitted curve in the direction sought with a large enough effect; an effect the other way counts as inactive or inconclusive; further: nearly all actives have a fitted effect of over 40% in size; further: potency means the concentration at half of the fitted maximal effect)
Method in brief: as §2

[10] = qHTS Screen of the MIPE 4.0 Collection Against Ewings Sarcoma (EW8) (AID 1259255; active means well fitted curve in the direction sought with a large enough effect; an effect the other way counts as inactive or inconclusive; further: nearly all actives have a fitted effect of over 35% in size; further: potency means the concentration at half of the fitted maximal effect;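 on viability: 100% = DMSO-treated cells and 0% = medium-only wells without cells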)
Method in brief: as §2

[11] = qHTS assay for measurement of the activity of small molecule inhibitors on Zika virus induced Caspase-3 activity in human iPSC derived neural progenitor cells (hNPCs) (AID 1224857; active means well fitted curve in the direction sought with a large enough effect; an effect the other way counts as inactive or inconclusive; further: % of control where 0% means no effect; nearly all actives have a fitted effect of over 65% in size)
Method in brief: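 Pretreat hNPCs with compound 1 h; infect ZIKV 2 FFU/cell; 6 h 37 C, 5% CO2; Caspase-Glo 3/7, 30 min RT; luminescence; normalize to no-virus and virus-only wells.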

[12] = biological target: T1, Hexokinase-4 (Homo sapiens) + Glucokinase regulatory protein (Homo sapiens) (UniProt P35557+Q14397); assay: qHTS assay for inhibitors of recombinant human GCK-GKRP interaction: Diaphorase-coupled assay (AID 743205; active means well fitted curve in the direction sought with a large enough effect; an effect the other way counts as inactive or inconclusive)
T1 sequence (P35557 whole entry, looked up): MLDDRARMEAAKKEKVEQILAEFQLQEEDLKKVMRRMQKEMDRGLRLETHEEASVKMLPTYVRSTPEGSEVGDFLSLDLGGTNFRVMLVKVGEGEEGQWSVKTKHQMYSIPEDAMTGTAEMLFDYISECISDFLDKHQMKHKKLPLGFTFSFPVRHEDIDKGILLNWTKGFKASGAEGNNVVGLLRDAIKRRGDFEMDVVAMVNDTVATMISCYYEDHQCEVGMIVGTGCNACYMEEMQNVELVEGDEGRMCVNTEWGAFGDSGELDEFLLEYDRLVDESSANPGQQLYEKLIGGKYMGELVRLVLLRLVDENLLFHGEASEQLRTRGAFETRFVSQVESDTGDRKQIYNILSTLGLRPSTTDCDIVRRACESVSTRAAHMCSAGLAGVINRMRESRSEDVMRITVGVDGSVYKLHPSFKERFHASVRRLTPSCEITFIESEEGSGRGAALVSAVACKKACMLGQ
T1 sequence (Q14397 whole entry, looked up): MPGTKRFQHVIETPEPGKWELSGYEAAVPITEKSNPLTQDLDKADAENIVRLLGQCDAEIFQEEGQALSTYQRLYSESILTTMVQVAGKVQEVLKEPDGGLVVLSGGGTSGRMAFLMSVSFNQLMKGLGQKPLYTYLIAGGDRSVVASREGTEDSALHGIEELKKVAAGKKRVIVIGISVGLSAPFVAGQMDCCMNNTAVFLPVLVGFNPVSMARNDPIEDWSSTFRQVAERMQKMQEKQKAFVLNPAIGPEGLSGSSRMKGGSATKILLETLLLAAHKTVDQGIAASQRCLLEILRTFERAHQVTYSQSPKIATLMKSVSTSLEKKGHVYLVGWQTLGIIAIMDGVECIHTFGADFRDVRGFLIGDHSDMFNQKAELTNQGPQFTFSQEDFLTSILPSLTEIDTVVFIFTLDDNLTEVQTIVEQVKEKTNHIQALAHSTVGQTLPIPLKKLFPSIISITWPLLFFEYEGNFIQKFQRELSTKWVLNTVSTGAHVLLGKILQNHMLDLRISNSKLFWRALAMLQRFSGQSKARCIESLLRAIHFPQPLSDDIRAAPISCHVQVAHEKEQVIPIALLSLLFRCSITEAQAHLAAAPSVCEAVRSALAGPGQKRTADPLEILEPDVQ
Method in brief: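 Resorufin fluorescence (525/590 nm), read each minute over 30 min, reports GCK activity coupled via G6PDH and diaphorase. Reaction: 10 nM GST-GCK, 10 nM FLAG-GKRP, 5 mM glucose, 0.4 mM ATP, 0.15 mM NADP+, 0.1 mM resazurin.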

[13] = biological target: T1, Hexokinase-4 (Homo sapiens) + Glucokinase regulatory protein (Homo sapiens); assay: qHTS assay for inhibitors of recombinant human GCK-GKRP interaction: ADP-Glo assay (AID 743206; active means well fitted curve in the direction sought with a large enough effect; an effect the other way counts as inactive or inconclusive;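 further: plate controls were DMSO plus enzyme for no effect and no enzyme for full effect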)
Method in brief: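 GST-GCK and FLAG-GKRP (15 nM each in the dispensed mix, with 2 uM S6P) react with 0.4 mM ATP and 5 mM glucose (final) in Hepes pH 7.6 for 60 min at room temperature. ADP is measured by ADP-Glo luminescence.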

[14] = biological target: T1, Hexokinase-4 (Homo sapiens) + Glucokinase regulatory protein (Homo sapiens); assay: qHTS assay for inhibitors of recombinant human GCK-GKRP interaction: HTRF assay (AID 743207; active means well fitted curve in the direction sought with a large enough effect; an effect the other way counts as inactive or inconclusive;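 further: 0% = DMSO with GCK present and -100% = DMSO wells lacking GCK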)
Method in brief: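 HTRF read-out (ex 320 nm; 615/665 nm emission) after 60 min RT equilibration of 5 nM GST-GCK, 5 nM FLAG-GKRP, 2 uM S6P, compound and anti-FLAG/anti-GST detection antibodies; signal normalized between DMSO wells with and without GCK.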

[15] = qHTS Assay for Identifying Gametocytocidal Compounds (AID 743244; active means well fitted curve in the direction sought with a large enough effect; an effect the other way counts as inactive or inconclusive;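 further: on the % scale 0 is the no-effect control and ±100 the full control effect; actives lower the fluorescent signal which means gametocytes are killed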); conditions: P. falciparum 3D7 stage III-V gametocytes, alamarBlue, 72 h; max response: stronger effect = lower value
Method in brief: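 Compounds are pinned into medium, gametocytes (stage III–V, 3D7, 20,000 cells/well) added, and plates held 72 h at 37 °C in 5% CO2. AlamarBlue follows for 24 h before fluorescence reading.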

| Structure (SMILES) | parasite growth, % of DMSO control [1] | parasite growth remaining, % of DMSO control (lower = more inhibition) [2] | parasite growth, % of control (lower = inhibition) [3] | growth, % of control [4] | cell viability, % of control (lower = more cytotoxic) [5] | viability (% of control) [6] | Potency [7] | Potency [8] | Potency [9] | Potency [10] | Potency [11] | outcome [12] | outcome [13] | outcome [14] | max response [15] |
| --- | --- | --- | --- | --- | --- | --- | --- | --- | --- | --- | --- | --- | --- | --- | --- |
| CC[C@H]1OC(=O)[C@H](C)[C@@H](O[C@H]2C[C@@](C)(OC)[C@@H](O)[C@H](C)O2)[C@H](C)[C@@H](O[C@@H]2O[C@H](C)C[C@H](N(C)C)[C@@H]2O)[C@](C)(OC)C[C@@H](C)C(=O)[C@H](C)[C@@H](O)[C@]1(C)O | 46.8% | 44.2% | 66.9% | 51.5% | 99.8% | 108% | inactive | inactive | inactive | inactive |  |  |  |  |  |
| CC(C)(O)Cn1c(NC(=O)c2ccc(-c3cn[nH]c3)s2)nc2cc(CN3CCOCC3)ccc21 | 6.03% | 7.56% | 9.94% | 6.36% | 7.04% | 3.65% |  | 1660 nM (active) | 1660 nM (active) | 2960 nM (active) | inactive |  |  |  |  |
| C=CC[C@@H]1C=C(C)C[C@H](C)C[C@H](OC)[C@H]2O[C@@](O)(C(=O)C(=O)N3CCCC[C@H]3C(=O)O[C@H](C(C)=C[C@@H]3CC[C@H](O)[C@H](OC)C3)[C@@H](C)[C@@H](O)CC1=O)[C@@H](C)C[C@@H]2OC |  | 8.99% | 10.3% | 44.7% | 17.2% | 44.2% | inactive | 2640 nM (active) | 1870 nM (active) |  | inactive |  |  |  |  |
| CN(C)c1ccc(C(=O)NCCCCCCC(=O)NO)cc1 | 5.09% | 7.09% | 8.85% | 2.69% | 15.8% | 4.88% | inactive | 662 nM (active) | 590 nM (active) | 526 nM (active) |  |  |  |  |  |
| CCc1ccc(C(=O)Nc2cc(CN3CCN(C)CC3)cc(C(F)(F)F)c2)cc1C#Cc1cnc2ccnn2c1 | 5.7% | 6.73% |  | 3.13% | 4.8% | 4.46% |  | 20900 nM (active) | 29600 nM (active) | 16600 nM (active) | inactive |  |  |  |  |
| CN1CCc2c(c3ccccc3n2Cc2ccc(C(=O)NO)cc2)C1 | 5.11% | 12.1% | 15.2% | 5.01% | 4.7% | 4.77% | inactive | 13200 nM (active) | 16600 nM (active) | 13200 nM (active) |  |  |  |  |  |
| C[C@H]1COc2c(N3CCN(C)CC3)c(F)cc3c(=O)c(C(=O)O)cn1c23 | 49.9% |  | 49.2% | 60.4% | 160% | 100% | inactive | inactive | inactive |  |  |  |  |  |  |
| C=CC(=O)Nc1cc(NC(=O)c2ccc(C)c(NC(=O)c3ccno3)c2)cc(C(F)(F)F)c1 |  | 52.8% | 57.2% | 22.8% | 4.74% | 3.59% | inactive | 23500 nM (active) | 20900 nM (active) |  | inactive |  |  |  |  |
| C=C(C)[C@@H]1CC[C@]2(C)CC[C@]3(C)[C@H](CC[C@@H]4[C@@]5(C)CC[C@H](O)C(C)(C)[C@H]5CC[C@]43C)[C@@H]12 | 44.1% | 92% |  | 37.4% | 162% | 121% | inactive | inactive | inactive |  | inactive |  |  |  |  |
| C[C@H](CCC(=O)O)[C@H]1CCC2C3C[C@H](O)[C@@H]4C[C@H](O)CC[C@]4(C)C3CC[C@@]21C (some centres not stated) | 79.8% | 102% | 88.7% | 103% | 130% | 120% | inactive | inactive | inactive | inactive |  |  |  |  |  |
| C[C@@H]1C(=O)O[C@H]2CC34[C@H]5C[C@@H](C(C)(C)C)C36[C@H](OC(=O)[C@@H]6O)O[C@@]4(C(=O)O5)[C@]21O (some centres not stated) |  | 97.7% |  |  | 129% | 69% | inactive | inactive | inactive |  |  |  |  |  |  |
| C=C1C(=CC=C2CCC[C@]3(C)[C@@H]([C@H](C)CCCC(C)(C)O)CC[C@@H]23)C[C@@H](O)C[C@@H]1O |  | 95.2% | 22.4% | 9.14% | 20.5% | 6.91% | inactive | 2640 nM (active) | 2960 nM (active) | 5260 nM (active) |  |  |  |  |  |
| CCNC(=O)c1cc2c(-c3cc(OCCN4CCCC4)c(Cl)cc3Cl)nc(N)nc2s1 |  | 9.23% | 25.1% | 5.43% | 13.8% | 13.8% | inactive | 1180 nM (active) | 1320 nM (active) |  |  |  |  |  |  |
| CN[C@H](CC(C)C)C(=O)N[C@H]1C(=O)N[C@@H](CC(N)=O)C(=O)N[C@@H]2C(=O)N[C@H]3C(=O)N[C@H](C(=O)N[C@H](C(=O)O)c4cc(O)cc(O)c4-c4cc3ccc4O)[C@H](O)c3ccc(c(Cl)c3)Oc3cc2cc(c3O[C@@H]2O[C@H](CO)[C@@H](O)[C@H](O)[C@@H]2O[C@H]2C[C@](C)(N)[C@H](O)[C@H](C)O2)Oc2ccc(cc2Cl)[C@H]1O | 387% |  |  |  | 160% | 93.1% | inactive | inactive | inactive |  |  | inactive | inactive | inactive | -6.25% (inactive) |
| COC[C@H](NC(=O)c1cnc(C)s1)C(=O)N[C@@H](COC)C(=O)N[C@@H](Cc1ccccc1)C(=O)[C@@]1(C)CO1 | 5.4% | 7.34% | 12.2% | 5.53% | 0.973% | 3.48% | inactive | 132 nM (active) | 296 nM (active) | 105 nM (active) |  |  |  |  |  |
